Most compounds without a hit are left out; they make up all but 3.5% or so of the library.
GPR151 activ: activators of human GPR151, primary screen, cell-based, PathHunter beta-arrestin, luminescence | PathHunter beta-arrestin GPR151 cells | activation, % at 11.2 µM | 650,000 compounds, 1% hits | AID 1508602, 2020; in the data active means activation above about 4.9%
TEAD-YAP inh: TEAD-YAP interaction inhibition, primary screen, TEAD-YAP interaction inhibitor project, luminescence, HEK-TIYL cells. TEAD-Gal4/YAP UAS-luciferase luminescence. AID 1259422, 2018. 640,000 compounds, 1.4% hits. inhibition, % at 9.12 µM; in the data active means inhibition above about 32%
MITF inh: MITF inhibitors, primary screen, biochemical, AlphaScreen, human; AlphaScreen MITF homodimerization, bead proximity signal; 650,000 compounds, 0.91% hits; Microphthalmia-associated transcription factor (Homo sapiens), O75030; inhibition, % at 2.6 µM; AID 1259374, 2018; in the data active means inhibition above about 50%
FBW7 activator: FBW7 E3 ligase activators, primary screen, biochemical, AlphaScreen, human. AlphaScreen FBW7–phospho-cyclin E peptide binding, activator screen. normalized activity (activation), % at 26.1 µM. 650,000 compounds, 0.13% hits. AID 1259310, 2017; in the data active means normalized activity above about 1.9%;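 further: purified mutant Fbw7 with reduced substrate affinity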
Target sequence (Q969H0 whole entry, looked up): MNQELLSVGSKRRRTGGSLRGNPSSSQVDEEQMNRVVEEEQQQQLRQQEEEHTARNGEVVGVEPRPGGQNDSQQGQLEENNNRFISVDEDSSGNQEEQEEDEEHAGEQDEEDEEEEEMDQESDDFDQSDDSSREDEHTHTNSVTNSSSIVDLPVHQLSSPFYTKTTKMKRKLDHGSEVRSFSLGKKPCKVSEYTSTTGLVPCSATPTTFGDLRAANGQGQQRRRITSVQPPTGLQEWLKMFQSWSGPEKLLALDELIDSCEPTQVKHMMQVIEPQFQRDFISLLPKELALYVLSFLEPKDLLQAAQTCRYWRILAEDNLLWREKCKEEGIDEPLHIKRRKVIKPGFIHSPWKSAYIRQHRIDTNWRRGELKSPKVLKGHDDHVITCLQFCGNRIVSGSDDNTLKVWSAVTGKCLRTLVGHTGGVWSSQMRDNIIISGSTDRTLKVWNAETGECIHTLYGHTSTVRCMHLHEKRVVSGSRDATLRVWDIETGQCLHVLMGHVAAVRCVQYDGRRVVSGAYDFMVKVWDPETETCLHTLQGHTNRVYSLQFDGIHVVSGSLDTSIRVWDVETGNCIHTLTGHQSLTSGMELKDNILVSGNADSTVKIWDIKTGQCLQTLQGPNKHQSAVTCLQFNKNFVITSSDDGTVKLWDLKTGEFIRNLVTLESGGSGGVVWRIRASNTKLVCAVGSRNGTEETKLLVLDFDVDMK
GPR151 conf act: GPR151 activators, triplicate retest, confirmation, cell-based, PathHunter beta-arrestin, luminescence; shares compounds with GPR151 activ; GPR151 PathHunter beta-arrestin cells, 90 min; % of EA-reagent control over plate median; activation, % at 11.2 µM; 6,700 tested, under 10 active; AID 1508609, 2020;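 active means mean percent activation across replicates above the confirmation screen cutoff of 4.91%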
GPR119 counter: GPR119 activators in beta-arrestin cells, counter-screen for GPR151 activator project, cell-based, PathHunter beta-arrestin, luminescence, triplicate. shares compounds with GPR151 activ. 90 min; 0 = compound-well median, 100 = enzyme-acceptor control. activation, % at 11.2 µM. 6,700 compounds, 0.3% hits;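 active means mean percent activation in the counterscreen above 29.09%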;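 further: counterscreen on off-target GPR119 to flag nonselective hits from the GPR151 activator screen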
Of the large screens only hits and unclear results are named; the others gave an inactive call (follow-up assays come after a bar, where shown); ! = not confirmed by another sample.

COC(=O)Cc1nc(NCc2ccccc2OC)c2c(C)c(C)sc2n1	none
Nc1nnc(SCC(=O)OCC(=O)Nc2ccc(Br)cc2)s1	none
COc1ccc(CN2CCC(C(=O)NCC(C)C)CC2)c(OC)c1	none
Cc1cc(NC(=O)CSc2cccc[n+]2[O-])ccc1Br	none
COc1ccc(C2NC(=O)C(=O)/C2=C(/O)c2ccccc2)c(OC)c1 (centres undefined)	none
O=S(=O)(c1ccc2ccccc2c1)N1CCN(Cc2ccccc2C(F)(F)F)CC1	none
O=C(COc1ccccc1)N1CCN(S(=O)(=O)c2ccc(Cl)cc2)CC1	none
O=C(CSc1nccn1Cc1ccc(F)cc1)Nc1nccs1	GPR151 activ 7.0 | GPR151 conf act inactive | GPR119 counter inactive
CC(=O)N/C(=N\c1nc(C)cc(C)n1)Nc1cccc(C)c1	none
FC(F)(F)c1ccc(Nc2nc(Nc3ccc4c(c3)OCO4)c3[nH]cnc3n2)cc1	none
Nc1c(C(=O)Nc2ccc(Br)cc2)sc2nc3c(cc12)C(=O)CCC3	none
COc1ccc(-c2nc(C(=O)N3CCN(C)CC3)sc2-c2ccc(OC)cc2)cc1	GPR151 activ 6.7! (no result: TEAD-YAP inh) | GPR151 conf act inactive | GPR119 counter inactive
CCOCCCNCC(=O)Nc1ccc(N2CCCC2)cc1	none
Cc1ccn2c(CN(C)C3CCOC3)c(C(=O)N3CCCCCC3)nc2c1 (centres undefined)	none
O=C(COc1ccc(Cl)cc1Cl)N/N=C\c1ccc([N+](=O)[O-])s1	GPR151 activ 5.7 | GPR151 conf act inactive | GPR119 counter inactive
COc1ccc(N2CC(NC(=O)NC(c3ccccc3)c3ccccc3)CC2=O)cc1 (centres undefined)	GPR151 activ 6.1 | GPR151 conf act inactive | GPR119 counter inactive
S=C1NC2=C(C(c3ccc(Br)cc3)N1)N1CCC2CC1 (centres undefined)	GPR151 activ 5.7 | GPR151 conf act inactive | GPR119 counter inactive
O=C(NC1CCCCC1)c1cc(-c2ccccc2)on1	none
O=S1(=O)CC(O)C(NC2CCCCC2)C1 (centres undefined)	none
CCOC(=O)CCc1c(C)nc2nc(CNC(=O)c3ccccc3)nn2c1C	GPR151 activ 5.2 | GPR151 conf act inactive | GPR119 counter inactive
COc1ccccc1CC(=O)Nc1cccc(-c2nnc(-c3ccco3)o2)c1	none
CCc1ccccc1N(CC(=O)Nc1ccccc1SC)S(C)(=O)=O	GPR151 activ 5.6 | GPR151 conf act inactive | GPR119 counter inactive
COCCCn1c(=O)[nH]c2ncc(-c3cc(OC)c(OC)c(OC)c3)nc21	GPR151 activ 6.0 | GPR151 conf act inactive | GPR119 counter inactive
NC(=O)C1CCN(C(=O)c2ccc3nc(N4CCCCC4)sc3c2)CC1	GPR151 activ 12 | GPR151 conf act inactive | GPR119 counter inactive
CC(=O)N1CCN(c2ccc(Cl)cc2)CC1	none
Cc1c(NC(=O)c2cccc3cccc(C(=O)O)c23)c(=O)n(-c2ccccc2)n1C	none
COc1ccc(-c2cc(C(=O)Nc3cc(OC)c(OC)c(OC)c3)ccn2)cc1	none
CSc1ccc(S(=O)(=O)Nc2ccc(S(=O)(=O)N3CCOCC3)cc2)cc1	GPR151 activ 5.8 | GPR151 conf act inactive | GPR119 counter inactive
COc1ccc(C(N)=O)cc1NC(=O)CC(O)(C(F)(F)F)C(F)(F)F	GPR151 activ 7.3 | GPR151 conf act inactive | GPR119 counter inactive
CC(c1ccccc1)c1ccc(O)c(O)c1 (centres undefined)	none
CC(=O)Nc1ccc(NC(=O)c2oc3cc(C)c(C)cc3c2C)cc1	GPR151 activ 23 | GPR151 conf act inactive | GPR119 counter inactive
O=C1CCCN1CCCNc1nc(Nc2ncccn2)nc2c1ncn2-c1ccccc1	none
O=C1CC(c2ccccc2)n2nc(NC(=O)c3ccc([N+](=O)[O-])cc3)nc2N1 (centres undefined)	none
CC1CCN(C(=O)CC2(c3ccccc3)CC(=O)N(CCc3ccccn3)C2=O)CC1 (centres undefined)	none
O=C(Cc1cccc(F)c1)NCC1CCC2(CCN(Cc3ccncc3)CC2)O1 (centres undefined)	none
O=S(=O)(Nc1ccc2c(c1)OCCO2)c1cccc(S(=O)(=O)N2CCCC2)c1	none
Cc1n[nH]c(C)c1CCC(=O)N/N=C/c1ccc(Cl)cc1	GPR151 activ 6.0 | GPR151 conf act inactive | GPR119 counter inactive
CCN(CC(=O)Nc1ccc(F)cc1Cl)CC(=O)NC(C)C	none
COc1cc(/C=C/c2nnc3c4ccccc4ncn23)cc(OC)c1OC	GPR151 activ 8.4 | GPR151 conf act inactive | GPR119 counter inactive
Cn1c(SCC2CCCCO2)nnc1-c1ccccc1 (centres undefined)	none
COc1ccc(OC)c2c1sc(=NC(=O)c1ccco1)n2C	GPR151 activ 5.3 | GPR151 conf act inactive | GPR119 counter inactive
COc1cc(CN2CCN(S(=O)(=O)c3ccc(NC(C)=O)cc3)CC2)ccc1OCc1ccccc1	none
C=CCN1C(=O)N(c2cccc(C)c2)C(=O)C1CC(=O)Nc1ccc(OCCC)cc1 (centres undefined)	none
Cc1cc(N2CCN(S(=O)(=O)c3ccc(F)cc3)CC2)n2c(nc3ccccc32)c1C#N	none
Cc1nc(SC2CCCCC2=O)c(C#N)c(-c2cccs2)c1C(=O)Nc1ccccc1 (centres undefined)	GPR151 activ 5.1 | GPR151 conf act inactive | GPR119 counter inactive
COc1cc(/C=C2\NC(=S)NC2=O)ccc1O	none
O=C1C(Cl)=C(NCCO)C(=O)N1c1ccc(Cl)cc1	GPR151 activ 5.1 | GPR151 conf act inactive | GPR119 counter inactive
CC1CCC(C(C)C)C(OC(=O)Cn2c[n+](CC(=O)OC3CC(C)CCC3C(C)C)c3ccccc32)C1 (centres undefined)	none
COc1cc2nc(Nc3nccc4ccccc34)nc(NCCCN3CCCC3=O)c2cc1OC	GPR151 activ 5.6 | GPR151 conf act inactive | GPR119 counter inactive
CC(C)CCN1C(=O)CCc2cc(NC(=O)c3ccc4c(c3)OCO4)ccc21	GPR151 activ 5.3 | GPR151 conf act inactive | GPR119 counter inactive
COc1ccc(NC(=O)CCCN2C(=O)CCC2=O)c(OC)c1	GPR151 activ 10.3 | GPR151 conf act inactive | GPR119 counter inactive
Cn1c(SCC(=O)Nc2sccc2C(N)=O)nnc1-c1ccncc1	none
CC(Oc1ccccc1)C(=O)Nc1ccc(F)cc1F (centres undefined)	GPR151 activ 5.3 | GPR151 conf act inactive | GPR119 counter inactive

Compound activity: PubChem BioAssay, The Scripps Research Institute Molecular Screening Center
